Growth data for 40 compounds are collected here from PubChem BioAssay (NCI).

About 83,000 compounds went through this panel and 20% of them were active in at least one assay; those are over-represented in the sample as a whole.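 In brief: 96-well plates, 48 h treatment, single concentration, percent growth endpoint.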 Values without a mark were called inactive. Activity calls are given as the source filed them. How the source made its calls: active means growth percent below 10; inactive means the rest.

The assay concerns HL-60(TB) leukemia. Put plainly: NCI-60 one-dose screen, 48 h (100 = growth as untreated, 0 = no growth, -100 = all killed). The settings on record: 10 µM unless noted.
Regarding `CC[C@H](CC[C@@H](C)[C@H]1CC[C@H]2[C@@H]3CC=C4C[C@@H](OCCc5nn[nH]n5)CC[C@]4(C)[C@H]3CC[C@]12C)C(C)C`, the growth was 103%.

Regarding `COc1ccc(C2C3=C(COC3=O)N(CCO)c3cc4c(cc32)OCO4)cc1OC` (stereo not given), the growth is 65.7%.

As for `NCCCCCNc1noc(Cc2c[nH]c3cc(Br)ccc23)n1`, the growth is -48.8% (active).

Regarding `Cc1ccc([N+](=O)[O-])cc1Br`, the growth is 80.6%.

`COc1ccc(Cn2cc3c(c2)-c2oncc2CC3)cc1`: the growth was 24.5%.

As for `COc1cccc(-c2nc3sccn3c2-c2ccnc(NCCNS(=O)(=O)c3ccc(C(F)(F)F)cc3)c2)c1`, the growth is 14.9%.

As for `OCCOSCCO`, the growth is 99.1%.

Take `CC(C)C1(C(C)C)NC(=O)NC1=O`: the growth was 95.1%.

For the compound `Nc1cc(Br)cc2c1[nH]c(=O)c1ccccc12`, the growth is 91.6%.

On to `CCCCCCCCCC[N+](C)(C)C`, for which the growth is -6.93% (active).

On to `N#Cc1c(-c2ccc(Cl)cc2)nc(N=Nc2c(O)[nH]c3ccc(Cl)cc23)nc1N1CCOCC1`, for which the growth is 104%.

Regarding `c1ccc(-c2nc(N3CCNCC3)c3oc(-c4ccccc4)nc3n2)cc1`, the growth was -46.5% (active).

As for `Fc1cccc(-c2nc(-c3c[nH]c4ncccc34)cs2)c1`, the growth is 97.2% [100 µM].

On to `Oc1ccccc1O`, for which the growth is 55.8%.

As to `CCCCCCCCCCn1cc[n+](C)c1`, the growth was 51.9%.

For `O=C(COc1ccc(/C=C2\Oc3ccccc3C2=O)cc1)c1ccc(Cl)cc1`, the growth was 94.5%.

Regarding `O=C(O)c1cn(C2CC2)c2cc(N3CCN(C(=O)Nc4nc(-c5ccc(Cl)cc5)cs4)CC3)c(F)cc2c1=O`, the growth was -26.2% (active).

Turning to `O=C1C(Cl)=C(Cl)C(Cl)(Cl)C(Cl)C1(Cl)Cl` (stereo not given), the growth was 77.7%.

In the case of `O=C(/C=C/c1sc(Cl)nc1Cl)c1ccccc1`, the growth was 42.2%.

Turning to `O=[N+]([O-])c1ccc(N=Nc2c(Cl)cc(O)cc2Cl)cc1`, the growth is -31.9% (active).

`C=CCC(OC(C)=O)c1ccc(OC)c(OC)c1` (stereo not given): the growth was 116%.

For `CNCCCNCCCN1C(=O)c2ccc3c4c(ccc(c24)C1=O)C(=O)N(CCCNCc1ccccc1OC)C3=O`, the growth was -38.1% (active).

Regarding `CC(=O)OCC1OC(OC2C(COC(C)=O)OC(OCCC[S-])C(OC(C)=O)C2OC(C)=O)C(OC(C)=O)C(OC(C)=O)C1OC(C)=O.[Au+].c1ccc(CN2[CH-]N(Cc3ccccc3)C(c3ccccc3)=C2c2ccccc2)cc1` (stereo not given), the growth is 13.6%.

Take `COc1cccc(-c2nc3sccn3c2-c2ccnc(NCCN3CCCNS3(=O)=O)n2)c1`: the growth was 108%.

As for `C=C(C)[C@@H]1CC[C@]2(C(=O)N3CCCNCC3)CC[C@]3(C)[C@H](CC[C@@H]4[C@@]5(C)CCC(=O)C(C)(C)[C@@H]5CC[C@]43C)[C@@H]12`, the growth is 67.4%.

Regarding `CCN(CC)CCN1CNC(=S)NC1`, the growth is 78.8%.

Consider `COC1=CC(c2ccc[nH]2)=N/C1=C\c1[nH]c(C)c(C)c1CCC(=O)OCc1ccccc1`, for which the growth is -39.1% (active).

On to `Cc1ccc(S(=O)(=O)c2nc(-c3ccccc3)oc2S(C)=O)cc1` (stereo not given), for which the growth was -47.4% (active).

Regarding `CCCn1cnc2c(c1=N)C(c1ccc(F)cc1)c1sc3c(F)cccc3c1O2` (stereo not given), the growth was 3.36% (active).

For the compound `O=Cc1ccc2nc(C(Cl)(Cl)Cl)ccc2c1`, the growth was 104%.

As for `NCCCNc1nc2ccccc2c2c(=O)c3cccc(Cl)c3sc12`, the growth is -45% (active).

Regarding `CN(C)CCN(C)CC(C)(C)C(=O)/C=C/c1ccc(Cl)c(Cl)c1`, the growth is -41.9% [100 µM] (active).

Consider `COc1ccc2[nH]c(O)c(/C=c3/cc4c(c(-c5ccc(F)cc5)n3)=Nc3ccccc3-4)c2c1`, for which the growth was 92.5%.

With `CCOC(=O)C(CCCCC(NC(C)=O)(C(=O)OCC)C(=O)OCC)(NC(C)=O)C(=O)OCC`, the growth was 104%.

With `C/C=C/C1OC23CCCCC2C(C#N)(C(=N)O3)C1(C#N)C#N` (stereo not given), the growth is 106%.

Take `N#Cc1c(-c2cccc([N+](=O)[O-])c2)cc(-c2ccc(Nc3nc(Nc4ccc(F)cc4)nc(Nc4ccc(F)cc4)n3)cc2)nc1N`: the growth was 28.1%.

Regarding `CSc1nn2c(-c3ccc4ccccc4c3)ccnc2c1C#N`, the growth is 14.1%.

With `COc1ccc(CSc2nc3cc(OC)c(OC)cc3c(=O)n2-c2ccc(Cl)cc2)cc1`, the growth is 104%.

On to `COc1ccc(Cl)cc1NC(N)=S`, for which the growth is 101%.

As for `COc1cc2c(cc1OCCCOc1cc3c(cc1OC)C(=O)N1CC(F)(F)C[C@H]1C=N3)N=C[C@@H]1CC(F)(F)CN1C2=O`, the growth is -12.2% (active).
